# Measured values as given in article PMC7862700, “An all-to-all approach to the identification of sequence-specific readers for epigenetic DNA modifications on cytosine”.
# What was measured:
# Test in all cases: DAPPL (digital affinity profiling via proximity ligation, sequencing); 10 mM Tris-HCl pH 7.5, 50 mM NaCl, 1 mM DTT, 4% glycerol, room temperature, 30 min; GST-TFs on glutathione beads, 16-mer random dsDNA library, 0.1% formaldehyde crosslink after washing; high values mean tight binding
# Conditions in all cases: protein: recombinant; tags: N-terminal GST; dsDNA, one strand shown
# FLI1 = biological target: T1, FLI1 (Homo sapiens, UniProt Q01543 1-452)
# T1 sequence: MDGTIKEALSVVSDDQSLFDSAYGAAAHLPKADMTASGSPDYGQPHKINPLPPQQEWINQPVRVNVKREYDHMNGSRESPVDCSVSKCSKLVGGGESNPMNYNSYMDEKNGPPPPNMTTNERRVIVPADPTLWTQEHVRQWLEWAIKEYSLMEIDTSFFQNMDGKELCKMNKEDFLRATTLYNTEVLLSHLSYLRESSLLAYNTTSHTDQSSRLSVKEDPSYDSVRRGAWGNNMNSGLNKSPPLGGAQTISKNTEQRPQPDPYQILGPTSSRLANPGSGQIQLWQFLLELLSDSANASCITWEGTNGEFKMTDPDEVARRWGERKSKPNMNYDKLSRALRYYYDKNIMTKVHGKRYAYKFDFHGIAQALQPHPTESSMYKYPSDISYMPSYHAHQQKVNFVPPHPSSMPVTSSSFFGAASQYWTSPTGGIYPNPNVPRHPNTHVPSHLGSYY
# Summary of the method: (§1)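 Yeast served to express human transcription factors as GST fusions, which were then captured on glutathione beads and labelled with DNA barcodes. Pooled with a tag-only sample, they were incubated with 200 nmole of a 16-mer random double-stranded DNA library for 30 min at room temperature in Tris/NaCl/DTT/glycerol buffer, washed, crosslinked with 0.1% formaldehyde, ligated by proximity, amplified by PCR and sequenced. Dividing each hexamer's read frequency for a factor by its frequency for the tag-only sample gives the binding signal.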
# ELK1 = biological target: T2, ELK1 (Homo sapiens, UniProt P19419 1-428)
# T2 sequence: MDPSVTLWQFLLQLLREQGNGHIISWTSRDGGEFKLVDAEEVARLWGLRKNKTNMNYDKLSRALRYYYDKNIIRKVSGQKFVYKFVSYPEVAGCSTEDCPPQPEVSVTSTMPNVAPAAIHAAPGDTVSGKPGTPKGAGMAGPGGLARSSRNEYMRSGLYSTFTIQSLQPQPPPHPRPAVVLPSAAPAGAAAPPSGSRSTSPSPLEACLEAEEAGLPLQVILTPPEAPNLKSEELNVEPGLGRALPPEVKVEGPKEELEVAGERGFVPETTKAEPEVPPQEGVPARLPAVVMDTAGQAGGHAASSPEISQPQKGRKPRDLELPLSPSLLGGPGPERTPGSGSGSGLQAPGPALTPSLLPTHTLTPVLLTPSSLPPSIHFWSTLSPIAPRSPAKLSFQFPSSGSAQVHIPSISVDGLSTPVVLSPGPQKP
# Summary of the method: as §1
# GABPA = biological target: T3, GABPA (Homo sapiens, UniProt Q06546 1-454)
# T3 sequence: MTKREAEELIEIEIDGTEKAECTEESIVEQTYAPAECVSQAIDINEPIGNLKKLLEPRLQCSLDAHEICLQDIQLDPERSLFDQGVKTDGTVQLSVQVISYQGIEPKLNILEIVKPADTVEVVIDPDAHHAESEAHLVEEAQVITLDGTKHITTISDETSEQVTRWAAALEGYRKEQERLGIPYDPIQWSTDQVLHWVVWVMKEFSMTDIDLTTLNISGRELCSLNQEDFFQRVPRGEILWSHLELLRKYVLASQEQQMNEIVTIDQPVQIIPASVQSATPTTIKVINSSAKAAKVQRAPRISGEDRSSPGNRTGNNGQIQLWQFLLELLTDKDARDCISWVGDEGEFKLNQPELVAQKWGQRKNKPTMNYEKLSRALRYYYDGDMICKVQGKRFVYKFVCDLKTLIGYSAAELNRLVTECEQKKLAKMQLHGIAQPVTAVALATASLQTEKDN
# Summary of the method: as §1
# ERG = biological target: T4, ERG (Homo sapiens, UniProt P11308 1-479)
# T4 sequence: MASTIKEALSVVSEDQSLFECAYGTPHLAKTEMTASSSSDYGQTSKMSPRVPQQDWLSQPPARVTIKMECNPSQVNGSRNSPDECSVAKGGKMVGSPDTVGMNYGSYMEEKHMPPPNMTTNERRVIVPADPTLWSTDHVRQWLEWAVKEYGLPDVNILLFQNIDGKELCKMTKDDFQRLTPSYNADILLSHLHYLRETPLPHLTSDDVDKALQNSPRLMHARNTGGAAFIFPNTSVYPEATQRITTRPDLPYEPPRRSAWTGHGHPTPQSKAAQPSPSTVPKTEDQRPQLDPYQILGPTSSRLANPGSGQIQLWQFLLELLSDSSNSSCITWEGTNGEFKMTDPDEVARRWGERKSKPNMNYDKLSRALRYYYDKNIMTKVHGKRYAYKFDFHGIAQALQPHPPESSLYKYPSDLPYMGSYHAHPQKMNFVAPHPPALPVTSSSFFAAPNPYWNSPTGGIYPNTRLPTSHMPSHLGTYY
# Summary of the method: as §1
# ELF1 = ELF1 (Homo sapiens, UniProt P32519 1-619)
# Sequence of ELF1 (P32519 whole entry): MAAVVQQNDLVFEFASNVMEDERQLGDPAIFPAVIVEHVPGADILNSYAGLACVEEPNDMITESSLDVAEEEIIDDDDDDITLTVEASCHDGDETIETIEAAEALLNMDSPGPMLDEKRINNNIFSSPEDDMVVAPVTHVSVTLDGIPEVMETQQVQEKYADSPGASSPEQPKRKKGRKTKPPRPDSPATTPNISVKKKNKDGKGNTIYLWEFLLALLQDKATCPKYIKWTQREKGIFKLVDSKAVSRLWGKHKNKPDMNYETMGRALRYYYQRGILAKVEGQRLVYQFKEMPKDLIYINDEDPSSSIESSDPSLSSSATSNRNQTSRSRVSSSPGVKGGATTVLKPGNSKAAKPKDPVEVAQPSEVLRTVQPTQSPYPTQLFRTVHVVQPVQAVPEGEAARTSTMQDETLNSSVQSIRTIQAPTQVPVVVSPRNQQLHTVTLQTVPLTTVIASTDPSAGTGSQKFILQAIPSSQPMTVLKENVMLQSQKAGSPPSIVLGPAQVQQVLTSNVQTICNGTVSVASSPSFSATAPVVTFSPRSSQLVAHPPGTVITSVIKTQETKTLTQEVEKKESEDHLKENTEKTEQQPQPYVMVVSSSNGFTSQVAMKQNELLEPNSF
# Summary of the method: as §1
# EHF = biological target: T5, EHF (Homo sapiens, UniProt Q9NZC4 1-300)
# T5 sequence: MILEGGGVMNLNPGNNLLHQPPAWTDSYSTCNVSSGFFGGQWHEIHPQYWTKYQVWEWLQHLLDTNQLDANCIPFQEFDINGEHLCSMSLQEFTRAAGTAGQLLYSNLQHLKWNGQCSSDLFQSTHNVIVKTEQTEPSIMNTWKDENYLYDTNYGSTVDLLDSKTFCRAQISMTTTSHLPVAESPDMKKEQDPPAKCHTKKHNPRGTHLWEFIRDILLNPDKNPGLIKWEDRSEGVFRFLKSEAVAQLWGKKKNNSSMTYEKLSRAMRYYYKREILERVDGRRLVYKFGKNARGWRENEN
# Summary of the method: as §1
# SPI1 = SPI1 (Homo sapiens, UniProt P17947 1-270)
# Summary of the method: as §1
# SPIB = SPIB (Homo sapiens, UniProt Q01892 1-262)
# Sequence of SPIB (Q01892 whole entry): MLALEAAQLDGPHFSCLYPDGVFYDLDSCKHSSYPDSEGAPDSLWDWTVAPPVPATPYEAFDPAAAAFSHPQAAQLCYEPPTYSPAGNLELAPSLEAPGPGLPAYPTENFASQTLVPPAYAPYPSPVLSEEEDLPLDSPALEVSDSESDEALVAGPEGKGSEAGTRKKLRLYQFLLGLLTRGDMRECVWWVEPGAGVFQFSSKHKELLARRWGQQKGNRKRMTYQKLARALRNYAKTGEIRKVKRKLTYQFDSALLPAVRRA
# Summary of the method: as §1
# ELK3 = biological target: T6, ELK3 (Homo sapiens, UniProt P41970 1-407)
# T6 sequence: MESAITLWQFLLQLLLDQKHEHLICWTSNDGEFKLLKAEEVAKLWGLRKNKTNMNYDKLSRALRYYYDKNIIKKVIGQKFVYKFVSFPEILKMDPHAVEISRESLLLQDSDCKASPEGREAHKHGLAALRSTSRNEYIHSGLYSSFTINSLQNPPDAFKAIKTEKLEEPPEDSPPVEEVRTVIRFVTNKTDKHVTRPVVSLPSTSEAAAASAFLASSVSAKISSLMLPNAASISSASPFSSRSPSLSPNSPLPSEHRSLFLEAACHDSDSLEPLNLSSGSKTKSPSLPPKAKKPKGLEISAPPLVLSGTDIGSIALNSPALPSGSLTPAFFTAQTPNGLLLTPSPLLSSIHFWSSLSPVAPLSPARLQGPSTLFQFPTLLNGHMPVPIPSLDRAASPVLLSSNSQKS
# Summary of the method: as §1
# FEV = biological target: T7, FEV (Homo sapiens, UniProt Q99581 1-238)
# T7 sequence: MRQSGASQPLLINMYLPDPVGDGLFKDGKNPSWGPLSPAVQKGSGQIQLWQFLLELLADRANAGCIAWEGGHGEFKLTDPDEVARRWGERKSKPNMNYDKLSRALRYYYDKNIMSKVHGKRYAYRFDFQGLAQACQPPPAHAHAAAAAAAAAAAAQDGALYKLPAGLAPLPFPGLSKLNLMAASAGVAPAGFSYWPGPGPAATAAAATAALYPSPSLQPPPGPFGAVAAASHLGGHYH
# Summary of the method: as §1
# ETV5 = ETV5 (Homo sapiens, UniProt P41161 1-510)
# Sequence of ETV5 (P41161 whole entry): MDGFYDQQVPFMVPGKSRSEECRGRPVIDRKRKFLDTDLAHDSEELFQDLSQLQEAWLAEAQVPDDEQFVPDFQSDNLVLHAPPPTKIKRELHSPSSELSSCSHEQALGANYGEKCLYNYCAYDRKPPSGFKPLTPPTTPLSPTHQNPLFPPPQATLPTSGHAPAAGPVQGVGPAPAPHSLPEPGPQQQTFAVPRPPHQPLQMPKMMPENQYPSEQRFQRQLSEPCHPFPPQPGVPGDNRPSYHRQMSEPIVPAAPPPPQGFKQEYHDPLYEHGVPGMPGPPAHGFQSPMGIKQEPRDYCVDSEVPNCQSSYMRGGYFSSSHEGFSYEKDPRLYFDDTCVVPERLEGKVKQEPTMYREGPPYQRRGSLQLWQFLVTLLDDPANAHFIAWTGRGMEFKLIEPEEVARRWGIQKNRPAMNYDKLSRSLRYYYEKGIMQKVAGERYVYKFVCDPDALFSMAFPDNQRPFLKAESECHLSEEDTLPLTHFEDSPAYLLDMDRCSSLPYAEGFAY
# Summary of the method: as §1
# SPIC = biological target: T8, SPIC (Homo sapiens, UniProt Q8N5J4 1-248)
# T8 sequence: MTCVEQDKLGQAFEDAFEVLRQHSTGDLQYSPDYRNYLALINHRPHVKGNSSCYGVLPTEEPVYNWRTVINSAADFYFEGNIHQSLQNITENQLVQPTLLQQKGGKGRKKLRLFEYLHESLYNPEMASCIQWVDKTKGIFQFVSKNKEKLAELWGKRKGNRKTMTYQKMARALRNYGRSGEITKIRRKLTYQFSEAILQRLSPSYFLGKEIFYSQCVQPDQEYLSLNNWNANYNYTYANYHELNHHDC
# Summary of the method: as §1
# ELF4 = ELF4 (Homo sapiens, UniProt Q99607 1-663)
# Sequence of ELF4 (Q99607 whole entry): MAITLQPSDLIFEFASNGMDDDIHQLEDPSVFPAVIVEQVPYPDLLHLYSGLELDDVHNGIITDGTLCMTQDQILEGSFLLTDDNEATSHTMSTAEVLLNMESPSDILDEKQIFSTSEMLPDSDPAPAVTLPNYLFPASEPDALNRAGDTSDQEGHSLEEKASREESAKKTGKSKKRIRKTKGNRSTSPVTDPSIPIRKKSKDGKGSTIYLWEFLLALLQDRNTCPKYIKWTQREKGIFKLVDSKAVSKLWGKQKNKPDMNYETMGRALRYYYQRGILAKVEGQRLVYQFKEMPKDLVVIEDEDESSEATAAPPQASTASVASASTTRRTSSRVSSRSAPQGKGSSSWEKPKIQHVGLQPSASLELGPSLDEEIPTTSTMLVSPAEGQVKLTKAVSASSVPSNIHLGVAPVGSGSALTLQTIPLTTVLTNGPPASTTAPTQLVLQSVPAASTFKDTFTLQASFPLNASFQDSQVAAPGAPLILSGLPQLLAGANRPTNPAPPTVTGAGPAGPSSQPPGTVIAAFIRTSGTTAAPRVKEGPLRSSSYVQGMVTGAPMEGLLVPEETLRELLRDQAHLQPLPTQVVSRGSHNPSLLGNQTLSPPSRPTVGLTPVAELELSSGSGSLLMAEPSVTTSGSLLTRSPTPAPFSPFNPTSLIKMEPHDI
# Summary of the method: as §1
# ELK4 = biological target: T9, ELK4 (Homo sapiens, UniProt P28324-2 1-405)
# T9 sequence: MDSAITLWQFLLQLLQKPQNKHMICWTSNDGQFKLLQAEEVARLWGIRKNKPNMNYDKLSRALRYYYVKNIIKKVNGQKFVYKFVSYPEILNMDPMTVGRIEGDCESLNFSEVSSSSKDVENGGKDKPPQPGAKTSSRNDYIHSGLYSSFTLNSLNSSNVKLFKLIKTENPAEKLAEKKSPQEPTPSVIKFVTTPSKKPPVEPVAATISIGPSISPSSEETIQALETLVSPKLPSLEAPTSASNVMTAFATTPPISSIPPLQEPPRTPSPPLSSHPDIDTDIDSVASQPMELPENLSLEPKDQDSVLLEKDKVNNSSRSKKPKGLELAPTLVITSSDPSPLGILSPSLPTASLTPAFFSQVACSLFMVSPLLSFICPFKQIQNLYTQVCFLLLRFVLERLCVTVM
# Summary of the method: as §1
# ETV2 = biological target: T10, ETV2 (Homo sapiens, UniProt O00321 1-342)
# T10 sequence: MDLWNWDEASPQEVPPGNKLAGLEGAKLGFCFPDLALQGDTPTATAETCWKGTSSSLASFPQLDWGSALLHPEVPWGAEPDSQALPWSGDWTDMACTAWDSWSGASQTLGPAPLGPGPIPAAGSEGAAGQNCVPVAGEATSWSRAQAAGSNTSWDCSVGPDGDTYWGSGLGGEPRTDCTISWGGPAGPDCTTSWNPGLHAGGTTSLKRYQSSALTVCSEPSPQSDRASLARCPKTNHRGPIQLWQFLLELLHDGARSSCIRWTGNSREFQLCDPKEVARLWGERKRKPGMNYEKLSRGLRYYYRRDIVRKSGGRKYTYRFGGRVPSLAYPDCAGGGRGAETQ
# Summary of the method: as §1
# ELF3 = biological target: T11, ELF3 (Homo sapiens, UniProt P78545 1-371)
# T11 sequence: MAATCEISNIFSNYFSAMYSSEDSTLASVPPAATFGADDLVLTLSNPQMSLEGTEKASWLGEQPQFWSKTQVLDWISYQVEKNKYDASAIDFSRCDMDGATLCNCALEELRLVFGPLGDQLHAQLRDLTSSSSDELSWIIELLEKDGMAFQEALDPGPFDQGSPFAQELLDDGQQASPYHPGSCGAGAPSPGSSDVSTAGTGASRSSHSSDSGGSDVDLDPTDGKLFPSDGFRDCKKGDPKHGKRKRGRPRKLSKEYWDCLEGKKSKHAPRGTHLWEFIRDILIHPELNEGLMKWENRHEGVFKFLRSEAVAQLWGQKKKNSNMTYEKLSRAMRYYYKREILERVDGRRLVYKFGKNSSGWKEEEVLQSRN
# Summary of the method: as §1
# ETV1 = ETV1 (Homo sapiens, UniProt P50549 1-477)
# Sequence of ETV1 (P50549 whole entry): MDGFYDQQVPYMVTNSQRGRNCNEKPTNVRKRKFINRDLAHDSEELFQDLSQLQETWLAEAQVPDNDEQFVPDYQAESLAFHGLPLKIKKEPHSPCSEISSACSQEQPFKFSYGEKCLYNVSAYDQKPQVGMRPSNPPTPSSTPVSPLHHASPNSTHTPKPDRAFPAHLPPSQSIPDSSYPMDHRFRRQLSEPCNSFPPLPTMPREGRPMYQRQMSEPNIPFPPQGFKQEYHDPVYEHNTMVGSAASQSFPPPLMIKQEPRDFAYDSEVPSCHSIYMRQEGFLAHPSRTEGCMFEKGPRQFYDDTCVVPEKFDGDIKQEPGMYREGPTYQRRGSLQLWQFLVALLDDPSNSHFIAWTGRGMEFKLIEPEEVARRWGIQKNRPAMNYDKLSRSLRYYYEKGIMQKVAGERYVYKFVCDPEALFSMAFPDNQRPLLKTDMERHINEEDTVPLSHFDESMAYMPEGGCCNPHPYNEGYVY
# Summary of the method: as §1
sequence,measurement,setting,value
GCTACC,binding signal,FLI1,"1.18 fold enrichment (6-mer frequency, TF over GST control)"
same,binding signal,ELK1,"1.27 fold enrichment (6-mer frequency, TF over GST control)"
same,binding signal,GABPA,"1.25 fold enrichment (6-mer frequency, TF over GST control)"
same,binding signal,ERG,"1.26 fold enrichment (6-mer frequency, TF over GST control)"
same,binding signal,ELF1,"1.29 fold enrichment (6-mer frequency, TF over GST control)"
same,binding signal,EHF,"1.09 fold enrichment (6-mer frequency, TF over GST control)"
same,binding signal,SPI1,"1.11 fold enrichment (6-mer frequency, TF over GST control)"
same,binding signal,SPIB,"1.28 fold enrichment (6-mer frequency, TF over GST control)"
same,binding signal,ELK3,"1.39 fold enrichment (6-mer frequency, TF over GST control)"
same,binding signal,FEV,"1.18 fold enrichment (6-mer frequency, TF over GST control)"
same,binding signal,ETV5,"1.17 fold enrichment (6-mer frequency, TF over GST control)"
same,binding signal,SPIC,"1.23 fold enrichment (6-mer frequency, TF over GST control)"
same,binding signal,ELF4,"1.24 fold enrichment (6-mer frequency, TF over GST control)"
same,binding signal,ELK4,"1.04 fold enrichment (6-mer frequency, TF over GST control)"
same,binding signal,ETV2,"1.08 fold enrichment (6-mer frequency, TF over GST control)"
same,binding signal,ELF3,"1.1 fold enrichment (6-mer frequency, TF over GST control)"
same,binding signal,ETV1,"1.26 fold enrichment (6-mer frequency, TF over GST control)"
